In ChEMBL document CHEMBL3988442, “University of Dundee, Small-Polar-MMV Screening Library” (2021):
Screen size: about 48,000 compounds; about 13,000 (27%) showed an effect of 50% or more. The list shows a part of the results.

Test system: Wolbachia pipientis
Experiment: Anti-Wolbachia Cell-Based Screen
Assay type: functional
Design: scale not given: in the data most compounds retested in dose-response had high values
Details: 5 µM

Compound | Percent Effect [%]
CS(=O)(=O)Cc1noc(CN(Cc2ccco2)c2ccccc2)n1 | -3.718
Cc1cc(CN2CCCC(CNC(=O)Cn3cccn3)C2)oc1C (stereo unspecified) | -41.99
CCC(Nc1ccc(CCN2CCCCC2)cc1)C(N)=O (stereo unspecified) | 104.3
COC[C@@H]1CCC[C@@]12CN(C(=O)N1CCCC1)CCO2 | 87.5
NC(=O)c1ccc(N2CCCCC2)c(NC(=O)c2ccc(F)cc2F)c1 | -3.643
Cc1ccc(C(=O)NCC(O)c2ccc(Cl)s2)c(=O)[nH]1 (stereo unspecified) | -29.35
CC(=O)N1CCO[C@@H]2CN(S(=O)(=O)C3CC3)CC[C@@H]2C1 | 114.1
CC(=O)N1CC(=O)N(c2cnn(C)c2)CC12CCN(CC1CC1)C2.O=C(O)C(F)(F)F (stereo unspecified) | -1.209
COc1c(CNCc2ccc(CS(C)(=O)=O)cc2)c(C)nn1C | 148.4
Cc1ccc(CN(C)c2nccc(-c3cn(C)nc3C)n2)o1 | -5.707
Cc1nc(NC2CCCC2)cc(C2CCN2C(=O)c2ccccc2)n1 (stereo unspecified) | 4.339
NC(=O)C(NC(=O)c1cc(Br)c[nH]1)c1ccccc1 (stereo unspecified) | 0.3716
Cc1cccc(CNC[C@H]2Cn3cc(-c4ccccc4)nc3CO2)n1 | -23.05
CCOC1CCCN(C(=O)c2[nH]nc(C(C)C)c2Br)C1 (stereo unspecified) | -3.012
CCC(CC)c1cc(C(=O)N2CCN(C(C#N)C(C)C)CC2)on1 (stereo unspecified) | -14.62
O=C(NC1CC1)[C@H]1[C@@H]2CN(Cc3ccc(-c4ccn[nH]4)s3)C[C@@H]21 | -3.84
CCCS(=O)(=O)N1CCN(c2cc(-n3cccc3)nc(C)n2)CC1 | 64.17
COc1ccc([C@@H]2C[C@H](NC(C)=O)C[C@H](Cc3ccccc3)O2)cn1 | -17
OCC1(CC2CC2)CCCN(Cc2cnc(N3CCOCC3)nc2)C1 (stereo unspecified) | 1.203
Cc1ccoc1C(=O)N1Cc2c(Cn3ccnc3)nn(C)c2C1.O=C(O)C(F)(F)F | 12.61
COc1c(C2CCCN2C(=O)c2cnc(C)cn2)c(C)nn1C (stereo unspecified) | 86.16
Cc1cnc(C)c(N2CCN(CCCc3ccncc3)CC2)n1 | -5.646
COc1ccnc(N2CCCN(c3nc(C4CC4)ns3)CC2)n1 | 2.276
Cc1cc(CCC2CN(CC3(O)CCCCC3)CCO2)ncn1 (stereo unspecified) | 116.4

Compound | Percent Effect [%]
Cc1ncnc2c1CCN(CC(=O)N(C)C)CC2.O=C(O)C(F)(F)F | 112
CN(CC(F)(F)F)C(=O)CNC(=O)Cc1ccc(O)cc1Cl | -9.929
CC(C)CN1CCC2(C=C(C(=O)N3CCCC3)c3ccccc32)CC1.O=C(O)C(F)(F)F | 13.87
c1ccc(-c2nc(CN3CCOC(Cn4cccn4)C3)cs2)cc1 (stereo unspecified) | -16.04
O=C(c1cccnc1)N1CCCC(Cc2nccs2)C1 (stereo unspecified) | 104.8
CC(=O)c1cccc(OCCCC(=O)N(C)CC(N)=O)c1 | -6.7
CNC(=O)c1cccc(CNC2CCSc3c(Cl)cccc32)c1 (stereo unspecified) | -5.902
CSCC(C)(O)CNC(=O)c1ccc(Br)cc1F (stereo unspecified) | 2.874
CCC(=O)NCC(CC)Oc1cccc(F)c1 (stereo unspecified) | -9.029
Cc1ccc([C@@H]2CN(C(=O)c3ccoc3C)C[C@H]2NC(=O)C2CC2)cc1 | -4.07
CN(c1ccncn1)C1CC2(CCN(C(=O)c3cccs3)C2)C1 (stereo unspecified) | 5.118
Cc1nn(C)c2ncc(S(=O)(=O)N3CCCC(C(N)=O)C3)cc12 (stereo unspecified) | -2.512
CCc1nc(CN(C)C2CCCN(c3cccnn3)C2)no1 (stereo unspecified) | 81.94
O=C(NC1CC1)c1nc(Cn2c(C(F)F)nc3ccccc32)no1 | 97.34
CSCCC1c2nc[nH]c2CCN1Cc1cncn1C (stereo unspecified) | -0.6967
FC(F)(F)c1nc(NC2CCCC2)c2ccccc2n1 | 1.763
NC(=O)Cn1c(SCc2noc(-c3ccsc3)n2)nnc1C1CC1 | 7.901
Cn1nccc1C1CCN(Cc2cnn(-c3ccccc3)n2)CC1 | -1.945
Cc1nc(CNC(=O)CCN2CCN(c3ccccc3)CC2)oc1C | 0.8962
CN(C)CC(=O)N1CCCC1c1ccccn1 (stereo unspecified) | 98.84
COc1cc2c(cc1OC)S(=O)(=O)N(Cc1cccc(C)c1)C2=O | -2.103
CN(Cc1ccc(Cl)cc1)S(=O)(=O)N(C)Cc1cnn(C)c1 | -1.179
COc1ccc2c(c1)OCC(Cc1ccc(CN)cn1)C2 (stereo unspecified) | -20.89
CC(=O)N1CCC(c2ccnc(Nc3ccc(C)cn3)n2)C1 (stereo unspecified) | 111.1

Compound | Percent Effect [%]
Cc1cccc(CN2CC3(CCN(C(=O)N(C)C)CC3)OCC2=O)n1.O=C(O)C(F)(F)F | 105.7
O=C(NCCc1ccccc1)NCC(O)c1cccc(F)c1 (stereo unspecified) | 91.4
CSCC(=O)N(C)Cc1cnn(-c2ccc(F)cc2)c1 | -3.16
Cc1nn(Cc2ccccc2)c(C)c1CNC1CCc2ncnn2C1 (stereo unspecified) | 117.1
Cn1cncc1CN1CCC2(CC1)COCCN(S(C)(=O)=O)C2.O=C(O)C(F)(F)F | 124.1
COCc1noc(-c2ccc(N(C)Cc3cn(C)nc3C)nc2)n1 | -0.7863
CN(CCC#N)C(=O)CN1CCCC1c1cccs1 (stereo unspecified) | -24.43
CN(Cc1cc(Br)cn1C)C(=O)c1cc(Cl)ccn1 | -3.777
Cc1cnc(N2CCc3onc(COc4cccnc4)c3C2)nc1 | 88.9
CC(=O)NCc1ccc(C(=O)N2CCCC2c2cnn(C)c2)o1 (stereo unspecified) | 4.332
CN(Cc1ccc(F)cc1)C(=O)NCc1nnc2n1CCCCC2 | -12.53
CN1CCCN(C[C@@H]2CN(C(=O)CCC3CCCC3)C[C@@H]2CO)CC1 | 0.9084
CC1Cc2ccccc2N1C(=O)Cn1nc(-c2cccs2)cc(N)c1=O (stereo unspecified) | 146.8
O=C([C@H]1C[C@H]2OCC[C@H]2N(C(=O)c2cnccn2)C1)N1CCCCO1 | -3.887
Cc1ccc(C(=O)O)cc1S(=O)(=O)N(CC(C)O)c1ccccc1 (stereo unspecified) | -9.364
Cc1ccc(C(=O)N2CCC(C(F)(F)F)CC2)cc1N1CCNC1=O | 18.95
N#Cc1ccccc1C(=O)N1C[C@H]2CC[C@@H]1CN(Cc1ccccc1)C2 | 1.705
CCS(=O)(=O)N1C[C@H]2CN(CC3CC3)C(=O)[C@H]2C1 | 114.7
CCSc1ncc(CN(Cc2cnn(C)c2)CC(C)C)cn1 | -10.44
CSCCC(Nc1nc(C)cc(C)n1)C(=O)NC1CCCC1 (stereo unspecified) | 67.42
CN(CC(=O)NCC(O)c1cccc(F)c1)C(=O)OC(C)(C)C (stereo unspecified) | 1.189
COc1ccccc1NCC(=O)NCc1scnc1C | -10.76
Cc1nccc(N(C)Cc2ncc(-c3ccccc3C(=O)O)s2)n1 | 127.4
CN(C)c1cccc(C(=O)Nc2cn(C)c(=O)n(C)c2=O)c1 | -7.07

Compound | Percent Effect [%]
COC(=O)N1CCN(c2ncnc3nc(C)cc(C)c23)CC1 | 98.52
COc1cc(N2CC[C@@H]3O[C@@H](c4ccnc(C)n4)C[C@H]3C2)ncn1 | -12.7
CC(C)Oc1ccc(C(=O)Cn2cnnc2[S+](C)[O-])cc1 (stereo unspecified) | 6.636
CCN1CCc2c(c(COC)nn2C)C1 | -29.06
CC(C)CCN1CCNC(=O)C1CC(=O)N1CCc2sccc2C1 (stereo unspecified) | -6.453
CCn1nc(C)cc1C(=O)OCCNC(=O)c1ccccc1 | -11.83
CN1CCc2c(NC(=O)NCc3ccccc3Cl)cccc21 | -4.639
CN(Cc1cc(Br)cn1C)C(=O)Cc1cccc(O)c1 | -22.7
CNS(=O)(=O)c1cc(C(=O)N(C)Cc2sccc2C)c(C)o1 | -10.4
COC(=O)c1cccc(CNC(=O)CCC(F)(F)F)c1 | -15.88
COC(=O)CCNC(=O)c1ccc(NC(=O)N(C)CC(C)C)cc1 | 21.34
CC(C)c1nc(CN(C)C2CCN(CC(F)(F)F)C2)no1 (stereo unspecified) | 0.6339
CN(CCc1ccc2c(c1)CCO2)CC1CCS(=O)(=O)C1 (stereo unspecified) | 6.378
CCc1nc(CC)n(CC(=O)N(CC)CC)n1 | -1.582
N#Cc1cccc(CN2CCN(C(=O)C3CCC3)[C@@H]3CS(=O)(=O)C[C@@H]32)c1 | 2.28
Cc1cc(N2C[C@H](C3CC3)[C@@H](N)C2)nc(N2CCCCC2)n1 | 11.86
CN1CCCC(c2nc3c([nH]2)CC(C)(C)CNC3=O)C1 (stereo unspecified) | -16.77
CC(=O)N1CC2(CCN(S(=O)(=O)N(C)C)CC2)C2(CCNC2=O)C1 (stereo unspecified) | -32.61
CC(=O)N1C[C@@H]2CN(S(=O)(=O)C3CC3)CCO[C@@H]2C1 | 81.74
CC(C)c1noc([C@@H]2Cc3[nH]cnc3CN2C(=O)Nc2ccccc2)n1 | 2.136
CCN1CC2(CC1=O)CN(C(C)=O)CCN(C(=O)NC(C)C)C2 (stereo unspecified) | 101.7
Cc1ccccc1CC1(CO)CCCN(c2ncccc2C#N)C1 (stereo unspecified) | 0.9317
CNS(=O)(=O)c1cccc(CNc2ccc(C(F)(F)F)nn2)c1 | 12.46
CC(C)Nc1nc2c(s1)C(=O)CN(C)C2 | 130.6
